In PubChem BioAssay AID1851 (National Center for Advancing Translational Sciences (NCATS), 2009):
In all, about 16,000 compounds went through this assay and about 5,100 (32%) were called active. Inconclusive results (about 25%) are left out. The call rests on the fitted dose curve; in most records, active means well fitted curve in the direction sought with a large enough effect; inconclusive means small, poorly fitted or top-dose-only effect, or effect the other way; inactive means no such curve, though single readings can be large or run the other way. Some of the results follow.

molecular target: Cytochrome P450 3A4 (Homo sapiens) (UniProt P08684); experiment: Cytochrome panel assay with activity outcomes; conditions: recombinant CYP, pro-luciferin dealkylation, luminescence, p450-cyp3a4; series mostly up to 57.1 µM
On the % scale 0 is the no-effect control and ±100 the full control effect.

Sequence of Cytochrome P450 3A4 (Homo sapiens) (P08684 whole entry, looked up): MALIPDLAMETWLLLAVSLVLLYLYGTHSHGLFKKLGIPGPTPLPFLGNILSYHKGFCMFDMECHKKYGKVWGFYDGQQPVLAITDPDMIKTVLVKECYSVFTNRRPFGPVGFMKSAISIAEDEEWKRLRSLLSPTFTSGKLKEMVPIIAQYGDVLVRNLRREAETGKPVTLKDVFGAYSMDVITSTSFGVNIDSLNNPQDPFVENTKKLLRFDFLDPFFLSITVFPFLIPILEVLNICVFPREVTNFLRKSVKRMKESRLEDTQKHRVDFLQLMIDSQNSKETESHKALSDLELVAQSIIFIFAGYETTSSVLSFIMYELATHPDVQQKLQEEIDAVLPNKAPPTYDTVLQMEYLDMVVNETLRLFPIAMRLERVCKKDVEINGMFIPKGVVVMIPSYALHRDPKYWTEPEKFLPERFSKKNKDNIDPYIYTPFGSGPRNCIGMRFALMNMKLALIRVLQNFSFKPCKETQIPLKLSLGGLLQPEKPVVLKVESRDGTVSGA

AC50, inactive:
Cn1c(C(F)(F)F)nc2c(=O)oc3ccccc3c21
Cc1ccc(S(=O)(=O)O/N=C2/CCCc3occc32)cc1
COc1cccc(Nc2ncc3nc(-c4ccccc4)c(=O)n(C)c3n2)c1
NC(=O)Nn1c(CCC(=O)O)ccc1-c1ccc(F)cc1
C=C(NC(=O)C(=C)NC(=O)c1csc(C2=N[C@@H]3c4csc(n4)[C@@H]4NC(=O)c5csc(n5)[C@@H]([C@](C)(O)[C@H](C)O)NC(=O)[C@@H]5CSC(=N5)/C(=C/C)NC(=O)[C@@H]([C@H](C)O)NC(=O)c5csc(n5)[C@]3(CC2)NC(=O)[C@@H](C)NC(=O)C(=C)NC(=O)[C@@H](C)NC(=O)[C@@H]([C@@H](C)CC)N[C@H]2C=Cc3c([C@H](C)O)cc(nc3[C@@H]2O)C(=O)O[C@H]4C)n1)C(N)=O
COc1ccc(/C=N/N(C(C)=O)c2nc(-c3ccc(C)cc3)cs2)cc1
CCOC(=O)c1c(NC(=S)NC(=O)c2cnn(CC)c2)sc2c1CCC(C)C2 (stereo unspecified)
CN(C)c1ncc2nc(-c3ccc(Cl)cc3)c(=O)n(Cc3cccs3)c2n1
CC(C)CC(=O)N1CCN(Cc2cccc(F)c2)CC1
CN1CCc2c(c3ccccc3n2C)C1
CC(=O)NN1C(=O)c2ccc(Oc3cccc([N+](=O)[O-])c3)cc2C1=O
C=C[C@H](N)CCC(=O)O
COC(=O)C1C(O)=C(C=NCc2ccccc2)C(=O)CC1(C)C (stereo unspecified)
Cc1ccccc1-c1cc(NCc2ccccc2)ncn1
COc1ccc(NC(=O)c2ccc(-n3cccn3)nc2)c(OC)c1
COc1cc(N2CCOCC2)ncn1
COCCCNC(=O)/C=C/c1cccc(Cl)c1
N#Cc1ccc(Oc2nc(C(N)=O)cc(-c3ccccc3)n2)cc1
COc1ccc(NC(=O)CSC2=NC(=O)CC(C)=N2)cc1
CC(C)(C)C(=O)NNC(=O)CCCOc1ccc(Cl)cc1Cl
CN(C)c1nc(C#N)nc(N2CCOCC2)n1
N[C@@H](Cc1cc(CP(=O)(O)O)cc(-c2ccccc2Cl)c1)C(=O)O
CC(=O)c1cnc2c(C(=O)O)cnn2c1C
CCCCCCCCCCCCCCCCCCOC[C@@H](COP(=O)([O-])OCC[N+](C)(C)C)OC
CCOc1nc(N=C(N)N)nc2c(C)cccc12
C=CCn1c(=O)c2c(nc(-c3ccc(S(=O)(=O)O)cc3)n2C)n(C)c1=O
CC(O)(P(=O)(O)O)P(=O)(O)O
c1ccc(CN(CC2=NCCN2)c2ccccc2)cc1
COc1ccc(-n2cnnc2)cc1
CN(CC[C@@H](Oc1ccc(-c2ccccc2)cc1)c1ccc(F)cc1)CC(=O)O
COc1ccccc1CN1CC[C@@]2(CCCN(C(C)=O)C2)C1
CCOC(=O)c1ccc(S(=O)(=O)N2CCN(C)CC2)cc1
COc1ccc(C(=O)Nc2ccc(C(=O)OCC(=O)c3ccccc3)cc2)cc1
CCN1C(=O)C2(SC(NC(C)=O)=NN2C(C)=O)c2cc(C)ccc21 (stereo unspecified)
O=c1[nH]c(=S)[nH]nc1Cc1ccccc1
CCNc1ncc2nc(-c3ccc(Cl)cc3)c(=O)n(Cc3cccc(OC)c3)c2n1
FC(F)(F)c1ccccc1-c1nccc(N2CCNCC2)n1
CCOC(=O)c1c(-c2ccccc2)csc1NC(=O)c1cccc(N2C(=O)CCC2=O)c1

AC50, active:
O=C(N/C(=C/c1ccco1)C(=O)N1CCCCCC1)c1cccs1 14.1 µM
COc1cc(/C=N/O)cc(Br)c1OCc1ccc(Cl)cc1 15.8 µM
COc1ccc2[nH]cc(CCNc3ncncc3-c3cccc(NS(C)(=O)=O)c3)c2c1 0.398 µM
O=C(NCc1ccc2c(c1)OCO2)C1CC(=O)N(C2CCCC2)C1 (stereo unspecified) 4.47 µM
Cc1cc(C)c(Cn2cnc(-c3ccc([N+](=O)[O-])cc3)c2)c(C)c1 7.94 µM
COc1ccccc1CNc1ncncc1-c1ccc(C(=O)N(C)C)cc1 2.51 µM
COC(=O)c1cnn(C(=O)c2cc(OC)ccc2Br)c1N 28.2 µM
COc1ccc(CN2CN(c3ccc(Cl)cc3)C(=O)N(n3cnnc3)C2)cc1 14.1 µM
Cc1ccc(S(=O)(=O)CC#CCOC(=O)c2ccc([N+](=O)[O-])cc2)cc1 15.8 µM
CCN1CCN(S(=O)(=O)c2ccc(Cl)c(C(=O)Nc3nnc(CC(C)C)s3)c2)CC1 14.1 µM
CCC/C=C(\CCC)C(NS(=O)(=O)CC12CCC(CC1=O)C2(C)C)c1ccc(C(=O)OC)cc1 (stereo unspecified) 3.98 µM
COC(=O)CNC(=O)CN1C(=O)N(c2ccc(Cl)cc2)C(N(O)C(=O)Nc2ccc(Cl)cc2)C1(C)C (stereo unspecified) 4.47 µM
NC(=S)Nc1cc2ccccc2c2ccccc12 15.8 µM
Cc1ccc(C(C(=O)NCc2ccco2)N(C(=O)CNC(=O)c2cccs2)c2ccc(C)cc2C)cc1 (stereo unspecified) 1 µM
Cc1ccc2c(c1)N(CC(=O)NC1CCC(C)CC1)C(=O)CO2 (stereo unspecified) 7.08 µM
CCN(CC)S(=O)(=O)c1cc(C(=O)Nc2ccncc2)ccc1Cl 1 µM
Cc1noc(C)c1-c1ccc2ncnc(NCc3ccccc3)c2c1 10 µM
CSc1nsc(/C=C/Nc2ccc(Cl)cc2)c1C#N 8.91 µM
Cc1onc(-c2ccccc2Cl)c1C(=O)Nc1nnc(Cc2ccc(Cl)cc2)s1 3.16 µM
CCOC(=O)c1[nH]c2ccc(OC)cc2c1NC(=O)c1ccc2c(c1)OCO2 1.41 µM
CCN(CC)C(=O)Cn1cc(/C=C(\C#N)C(=O)N2CCN(c3ccccc3)CC2)c2ccccc21 0.891 µM
O=S(=O)(c1ccccc1)N1CCC[C@@]2(CCN(c3ccccc3)C2)C1 5.01 µM
COc1ncc2nc(-c3ccc(Cl)cc3)c(=O)n(C)c2n1 25.1 µM
O=C(c1cnccn1)N1CCC[C@@]2(CCN(c3cccc(-c4ccccc4)c3)C2)C1 3.98 µM
CCOC(=O)c1ccc(-c2ccc(/C=C(\C#N)C(=O)NCC3CCCO3)o2)cc1 (stereo unspecified) 20 µM
NC(=O)C1(NC(=O)[C@@H]2CC3(CC(c4cccc(NC(=O)c5cc([N+](=O)[O-])cc([N+](=O)[O-])c5)c4)=NO3)CN2C(=O)c2ccccc2)CC1 (stereo partly specified) 3.16 µM
CNc1nc(-c2ccc(N(C)C)cc2)nc2ccccc12 15.8 µM
CN(Cc1ccco1)c1ncncc1-c1ccccc1C(F)(F)F 1.26 µM
c1csc(CNc2nc(-c3ccoc3)nc3ccccc23)c1 7.94 µM
CCOC(=O)c1c(-c2ccc(C)o2)csc1NC(=S)NC(=O)N(C)C 15.8 µM
COc1ccccc1C(=O)NCCn1cc(SCC(=O)Nc2nnc(C)s2)c2ccccc21 6.31 µM
CCOC(=O)c1c(NC(=O)CCCN2CCOCC2)sc2c1CC(C)(C)OC2 7.08 µM
CCCCOC(=O)C1=C(C)Nc2ncnn2C1c1cc(OC)ccc1OC (stereo unspecified) 7.08 µM
c1ccc(-c2nc(N3CCCCCC3)nc(-n3ccnc3)n2)cc1 0.708 µM

activity, negative = inhibition, inactive:
COc1ccc(C(O)c2nccn2Cc2ccccc2)cc1 (stereo unspecified) -29.5% [at 11.4 µM]
CCCCCC/C(C)=C1/SC(=S)NC1=O -11.2% [at 2.29 µM]
Nc1ccccc1CCCC(=O)O 0.683% [at 11.4 µM]
CCOC(=O)C1CCCN(C(=O)/C=C/c2cccc([N+](=O)[O-])c2)C1 (stereo unspecified) 3.28% [at 2.29 µM]
Cc1c(Br)cc(C(=O)NC2CCCCC2)c(C)c1C -5.25% [at 2.29 µM]
CCCCN1C(=O)NC(NC(=O)c2ccco2)(C(F)(F)F)C1=O (stereo unspecified) 2.31% [at 2.29 µM]
NCc1ccccc1CC(=O)N[C@@H]1C(=O)N2C(C(=O)O)=C(CSc3nnnn3CC(=O)O)CS[C@@H]12 -2.75% [at 25.6 µM]
O=S(=O)(O)CCCc1cccc2ccccc12 -8.32% [at 11.4 µM]
Cc1nc2sccc2c(=O)n1-c1cccc(Cl)c1 17.4% [at 11.4 µM]
N#C[C@H](c1ccccc1)N1CCCN([C@@H](C#N)c2ccccc2)C1c1ccccc1O (stereo partly specified) -24.5% [at 11.4 µM]
COc1ccc([C@@H]2CC(=O)c3c(O)cc(O[C@H]4O[C@@H](CO[C@H]5O[C@@H](C)[C@@H](O)[C@@H](O)[C@@H]5O)[C@@H](O)[C@@H](O)[C@@H]4O)cc3O2)cc1O -1.85% [at 25.6 µM]
O=S(=O)(O)c1ccc(N=Nc2ccccc2)cc1 0.763% [at 11.4 µM]
COC(=O)[C@H](C)NC(=O)C/C=C\[C@@H](C)[C@H]1C=C[C@H](O)[C@@H](CO)O1 -25.2% [at 11.4 µM]
CCC(C)NS(=O)(=O)c1ccc(NC(=O)CCC2CCCCC2)cc1 (stereo unspecified) 14.9% [at 2.29 µM]
Cn1c(=O)c2c3c(sc2n2cnnc12)CCC3 10.9% [at 2.29 µM]
CC(C)Cn1cnc2c(Sc3c([N+](=O)[O-])ncn3C)nc(N)nc21 -7.97% [at 11.4 µM]
CC(Oc1ccccc1)c1ccnn1S(=O)(=O)c1ccccc1 (stereo unspecified) -13.1% [at 11.4 µM]
O=[N+]([O-])c1ccc2c(c1)S(=O)c1ccccc1-2 (stereo unspecified) -11.3% [at 11.4 µM]
C[C@@H]1NC(=O)C/C=C\[C@@H](C)[C@@H]2C=C[C@H](O)[C@@H](COC(=O)[C@H](C)NC(=O)C/C=C\[C@@H](C)[C@@H]3C=C[C@H](O)[C@@H](COC1=O)O3)O2 6.73% [at 11.4 µM]
Clc1ccc(-c2nnc(CCc3ccccc3)o2)c(Cl)c1 0.747% [at 2.29 µM]
COC(=O)c1sccc1NC(=O)CSc1ccc(Cl)cc1 -2.63% [at 2.29 µM]
CCN(/C=N/c1sc2c(c1C#N)CCCCC2)CC -17.6% [at 2.29 µM]
COC(=O)C(C(=O)OC)C(C[N+](=O)[O-])c1ccc(OC)c(OC)c1 (stereo unspecified) -7.76% [at 2.29 µM]
Cc1cc(Cc2cc(Cc3cc(C)cc(C(C)(C)C)c3O)c(C)cc2C)c(O)c(C(C)(C)C)c1 -23.1% [at 11.4 µM]
